Laboratory results: PubChem BioAssay (NCATS)
Records with an inconclusive call do not appear. The source made the active and inactive calls. Unless noted, the call rests on the fitted dose curve.

Tests used:
[1] = qHTS for Inhibitors of the Functional Ribonucleoprotein Complex (vRNP) of Lassa (LASV) Arenavirus: LASV Primary Screen - GLuc reporter signal (AID 1347082; calls by dose curve; tested in HEK293 reporter line; further: nearly all actives have a fitted effect of over 60% in size)
[2] = qHTS for Inhibitors of the Functional Ribonucleoprotein Complex (vRNP) of Lassa (LASV) Arenavirus: Viability assay - alamar blue signal for LASV Primary Screen (AID 1347083; calls by dose curve; tested in HEK293 reporter line; further: nearly all actives have a fitted effect of over 80% in size)
[3] = qHTS for Inhibitors of the Functional Ribonucleoprotein Complex (vRNP) of Lymphocytic Choriomeningitis Arenaviruses (LCMV): Viability assay - alamar blue signal for LCMV Primary Screen (AID 1347085; calls by dose curve; tested in HEK293 reporter line; further: nearly all actives have a fitted effect of over 80% in size)
[4] = biological target: Nucleoprotein (Lymphocytic choriomeningitis virus (strain Armstrong)) (UniProt P09992); assay: qHTS for Inhibitors of the Functional Ribonucleoprotein Complex (vRNP) of Lymphocytic Choriomeningitis Arenaviruses (LCMV): LCMV Primary Screen - GLuc reporter signal (AID 1347086); further: nearly all actives have a fitted effect of over 70% in size

Measured: Potency
Further: series mostly up to about 57 µM.

Nucleoprotein (Lymphocytic choriomeningitis virus (strain Armstrong)), sequence (P09992 whole entry, looked up): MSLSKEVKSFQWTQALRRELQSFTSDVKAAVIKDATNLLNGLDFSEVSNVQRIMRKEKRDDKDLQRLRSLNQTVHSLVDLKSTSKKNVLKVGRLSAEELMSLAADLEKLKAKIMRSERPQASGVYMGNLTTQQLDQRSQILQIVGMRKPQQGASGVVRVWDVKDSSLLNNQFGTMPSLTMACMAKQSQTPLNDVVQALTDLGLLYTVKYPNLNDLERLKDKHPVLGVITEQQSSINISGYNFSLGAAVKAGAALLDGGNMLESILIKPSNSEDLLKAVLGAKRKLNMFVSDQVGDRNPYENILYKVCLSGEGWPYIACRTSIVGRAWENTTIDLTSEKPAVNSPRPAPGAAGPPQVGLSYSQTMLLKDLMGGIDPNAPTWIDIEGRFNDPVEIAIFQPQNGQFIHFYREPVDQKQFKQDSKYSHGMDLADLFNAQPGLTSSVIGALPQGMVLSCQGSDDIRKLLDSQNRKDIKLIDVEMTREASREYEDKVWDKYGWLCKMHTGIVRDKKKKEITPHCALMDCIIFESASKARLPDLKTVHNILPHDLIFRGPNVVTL

C=CCSCC1Nc2cc(Cl)c(S(N)(=O)=O)cc2S(=O)(=O)N1 (stereo unspecified)
inactive: [1] | [2] | [3] | [4]

CCN(CC)CCOC(=O)C(c1ccccc1)c1ccccc1
inactive: [1] | [2] | [3] | [4]

O=C(O)CN(CCOCCOCCN(CC(=O)O)CC(=O)O)CC(=O)O
inactive: [1] | [2] | [3] | [4]

Cc1c(F)cc2c(=O)c(C(=O)O)cn3c2c1CCC3C (stereo unspecified)
inactive: [1] | [2] | [3] | [4]

CCc1cc2cc(OC)c(OC)cc2c(Cc2ccccc2)n1
inactive: [1] | [2] | [3] | [4]

O=C1Nc2cc(Cl)ccc2Oc2ccccc21
inactive: [1] | [2] | [3] | [4]

COC1=C(OC)C(=O)C(CCCCCCCCCCO)=C(C)C1=O
inactive: [1] | [2] | [3] | [4]

C=CCc1ccccc1OCC(O)CNC(C)C (stereo unspecified)
inactive: [1] | [2] | [3] | [4]

C[N+]1(CC2COC(c3ccccc3)(C3CCCCC3)O2)CCCCC1 (stereo unspecified)
inactive: [1] | [2] | [3] | [4]

Cc1c(C)n(Cc2ccccc2)c2ccc(C(=O)OCCN(C)C)cc12
inactive: [1] | [2] | [3] | [4]

CCN(CC)CC(=O)Nc1c(C)cccc1C
inactive: [1] | [2] | [3] | [4]

C[C@H](N)[C@H](O)c1cccc(O)c1
inactive: [1] | [2] | [3] | [4]

C/C=C/C(=O)N(CC)c1ccccc1C
inactive: [1] | [2] | [3] | [4]

COc1ccc(C(Cl)=C(c2ccc(OC)cc2)c2ccc(OC)cc2)cc1
inactive: [1] | [2] | [3] | [4]
